This is a sample that favours compounds with a hit; in the whole collection about 4.6% have one here.
Vaccinia mCherry: vaccinia inhibition (mCherry reporter); Vaccinia virus mCherry reporter infection, fluorescence; Potency, µM (series often up to 36.5 µM), most hits filed as inhibitors; 310,000 compounds, 0.63% hits; AID 720579; calls by dose curve; tested in A549 cells; note: nearly all actives have a fitted effect of over 35% in size
Marburg entry inh: blocks Marburg virus binding to or entry into cells | Marburg virus pseudotyped entry inhibition, cell reporter | Potency, µM (series often up to 37.8 µM), hits mostly inhibitors | 300,000 compounds, 1.8% hits; calls by dose curve; tested in HEK293 cells
VACV Venus inh: vaccinia inhibition (Venus reporter). AID 720580. 330,000 compounds, 0.46% hits. Vaccinia virus Venus reporter expression, fluorescence. Potency, µM (doses to about 36.5 µM), most hits filed as inhibitors; calls by dose curve; tested in A549 cells; note: nearly all actives have a fitted effect of over 30% in size
HCV inh: inhibitors of hepatitis C virus infection; Huh7.5.1 HCVcc-Cre infection, luciferase reporter, 44 h; Potency, µM (series often up to 41.8 µM), hits mostly inhibitors; 340,000 compounds, 3.4% hits; AID 651820; active = well fitted inhibition curve with a large enough effect; inconclusive = small, poorly fitted or top-dose-only effect, or another doubt; inactive = no such curve, though single readings can be large or run the other way
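Antiviral activity was scored by luciferase reporter output from cells infected with HCVcc-Cre (~0.5 moi) in presence of compound, 44 h infection period, cells seeded 1,000/well 4 h prior.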
LASV entry inh: blocks Lassa virus binding to or entry into cells. AID 540256. 300,000 compounds, 1.2% hits. Potency, µM (top dose mostly 37.9 µM), actives largely listed as inhibitors. Lassa virus pseudotype entry inhibition, cell reporter; calls by dose curve; tested in HEK293 cells; note: nearly all actives have a fitted effect of over 50% in size
Numbers stand for hits; – = inactive; ? = inconclusive; · = not tested or not shown; ! = not confirmed by another sample; [ ] = another dose, or the depositor's remark.

SMILES	Vaccinia mCherry	Marburg entry inh	VACV Venus inh	HCV inh	LASV entry inh
Cc1ccc2c(c1)c(/C=C/c1cc[n+](C)cc1)c(C)n2C	–	·	–	10µM	·
COc1ccccc1NC(=S)N/N=C1\CC(C)(C)Oc2ccc(O)cc21	·	·	·	10µM	·
O=C(O)c1ccc(N/N=C/c2cc(Br)cs2)cc1	–	5µM	–	–	?
COC(=O)c1ccc(CN(Cc2ccc(OC)c(OC)c2)S(=O)(=O)c2ccc(F)c(C(=O)Nc3cc(C)ccc3C)c2)cc1	–	·	–	·	–
O=C(Nc1ccc(N2CCOCC2)cc1)c1ccc(Cl)c(S(=O)(=O)N2CCCCC2)c1	·	·	·	2.5µM	·
COc1ccc(C2C=C(c3cccc(OC)c3)Nc3c(C(=O)Nc4ccccc4)cnn32)cc1 (stereo unspecified)	–	·	–	·	–
COc1ccc2cc(-c3ccccc3)c(=O)oc2c1	–	?	–	?	4.5µM
c1ccc(-c2nc3ccccc3[nH]2)cc1	–	·	–	–	·
COC(=O)N[C@H](c1ccccc1)C(C(=O)OC)C(=O)OC	·	–	·	·	·
O=S(=O)(c1ccc(Cl)cc1)N1CCN(c2nc(Nc3cc(Cl)ccc3O)nc3ccccc23)CC1	–	·	–	·	·
COc1ccccc1CN(C)C(=O)c1cccc(S(=O)(=O)N2CCCc3ccccc32)c1	–	–	–	10µM	?
O=[N+]([O-])c1cc(CN2CCCC2)c2cccnc2c1O	–	–	–	–	–
O=C(Nc1ccc(Cl)cc1)c1cc2c(cc1O)[nH]c1ccccc12	?	7.9µM	?	?	?
CN(C)CCN(Cc1cc2cc3c(cc2[nH]c1=O)OCCO3)C(=S)NCC1CCCO1 (stereo unspecified)	–	–	–	–	–
CNS(=O)(=O)c1cccc(C(=O)OCC(=O)c2cc(C)n(-c3ccc4c(c3)OCO4)c2C)c1	·	–	–	–	–
CN(C)c1ccc(/C=N/NC(=O)COc2ccccc2)cc1	–	–	–	–	?
CNc1nc(SCc2ccccc2Cl)nc2c1CCCC2	·	–	?	7.1µM	?
Cc1nc(NCc2cnn(C)c2)sc1-c1ccn(-c2cccc(F)c2)n1	–	·	–	·	·
COc1ccc(OC)c([C@@H]2C(C#N)=C(N)Oc3cc(C)n(Cc4ccccn4)c(=O)c32)c1	·	–	·	·	·
CNc1nc(-c2ccc3c(c2)CCN3C(=O)c2ccccc2F)cs1	–	·	–	11µM	·
Cc1ccc2cc(CN(CCN(C)C)C(=O)Nc3ccc(Cl)cc3)c(=O)[nH]c2c1	–	?	–	6.3µM	?
O=C(/C=C/c1ccco1)NC(=S)Nc1cccc(-c2nc3ccccc3s2)c1	–	3.5µM	?	10µM	–
CN(C)c1ccc(-c2nc3ccccn3c2/N=C/c2ccc(Br)cc2)cc1	–	?	–	–	7.1µM
CCC(=O)N1CCc2cc(Br)cc(S(=O)(=O)CCC(=O)N3CCN(c4ccc(OC)cc4)CC3)c21	–	–	–	·	–
Cc1ccc(N2CCN(C(=O)CCc3c(C)nc4ncnn4c3C)CC2)c(C)c1	–	–	–	·	–
SMILES	Vaccinia mCherry	Marburg entry inh	VACV Venus inh	HCV inh	LASV entry inh
Cc1ccc(S(=O)(=O)Nc2ccc(S(=O)(=O)Nc3cc(C)nc(C)n3)cc2)cc1	–	·	–	–	·
CC1=Nc2cc(C(=O)NCCc3ccc(Cl)cc3)ccc2Sc2ccc(C)cc21	?	7.94µM	?	·	?
CCN(CC)c1nc(-c2cccc(OC)c2O)nc2ccccc12	–	?	–	–	?
Cc1ccccc1NC1=C/C(=N\S(=O)(=O)c2ccc(C(=O)O)cc2)c2ccccc2C1=O	32µM	8.9µM	?	?	?
Cc1cc(C)n(-c2ccc(C(=O)Nc3ccc4c(c3)OCO4)cc2)n1	·	–	–	?	?
Cc1ccc(N2CC(C)Cn3c2nc2c3c(=O)n(Cc3cccc(Cl)c3)c(=O)n2C)cc1 (stereo unspecified)	–	–	–	·	–
COc1ccccc1N1CCN(S(=O)(=O)c2c(C)sc3ncn(CC(=O)Nc4ccc(C(F)(F)F)cc4)c(=O)c23)CC1	–	–	–	·	?
CCCCN(C)C(=O)c1ccc2c(c1)NC(=O)C(CC(C)C)N2 (stereo unspecified)	–	·	–	·	–
CC(C(=O)NC1CCCC1)N(C(=O)Cn1nnc(-c2ccc(F)cc2)n1)c1ccccc1F (stereo unspecified)	–	8.2µM	–	–	?
CCOc1ccc(-c2nnc(SCC(=O)NCc3ccccc3Cl)o2)cc1	–	–	–	·	?
C/C(=N\Nc1ccccn1)c1ccc(S(=O)(=O)NCc2ccco2)cc1	–	–	–	–	?
O=S(=O)(c1ccccc1)N1CCC(c2ccncc2)CC1	–	·	–	·	–
CC1CCCN(CCCCOc2cccc(Br)c2)C1 (stereo unspecified)	–	2.91µM	–	?	3.26µM
NC1=NC[C@@H](CC2CCCCC2)N1CCc1cc(C(F)(F)F)cc(C(F)(F)F)c1	?	·	10µM	?	·
COc1c(C)cc(C(=O)C2CCCN(C(=O)c3ccc4[nH]ccc4c3)C2)cc1C (stereo unspecified)	–	–	–	–	4.5µM
O=C(Oc1cccc(/C=N/Nc2nc(Nc3ccccc3)nc(N3CCOCC3)n2)c1)c1ccco1	–	?	?	?	?
COc1cc(NC(=O)Cc2c(C(=O)O)c(C)cn2C)cc(OC)c1	–	·	–	·	–
O=C(Cc1nc2ccccc2[nH]1)N1CCC(n2c(C3CCC3)nc3cccnc32)CC1	–	·	–	·	·
CCC1CCCCN1S(=O)(=O)c1ccc(NC(=O)C2CCCO2)cc1 (stereo unspecified)	–	–	–	–	–
CCOC(=O)c1cccc(C2=CC(=O)C[C@H](c3ccc(OC)c(OC)c3)C2)c1	–	·	–	12.6µM	·
O=C(NC[C@@H]1CC[C@@H](Cc2ccc(-c3ccccc3)cc2)O1)Nc1ccc(Br)cc1	–	·	?	5µM	·
C=CC[C@@H]1C=CC(O/N=C(\C)CCC(=O)OC[C@H]2O[C@H](C#Cc3ccccc3)C=C[C@@H]2Oc2ccc(C)cc2)[C@@H](CO)O1 (stereo partly specified)	·	–	·	·	·
CCOc1ccc(CS[C@@H](CC(=O)O)C(=O)O)cc1	·	–	·	·	·
CC(OC(=O)/C=C/c1ccco1)C(=O)Nc1cccc([N+](=O)[O-])c1 (stereo unspecified)	–	?	–	?	–
CC(=O)c1cc2c(cc1NC(=O)Cn1nc(-c3ccc(C)cc3)ccc1=O)OCO2	?	?	–	11µM	–
SMILES	Vaccinia mCherry	Marburg entry inh	VACV Venus inh	HCV inh	LASV entry inh
COc1ccc(CN(CCC(c2ccc(F)cc2)C2CCOC(C)(C)C2)C(=O)c2ccco2)cc1 (stereo unspecified)	–	7.9µM!	–	?	?
CCOc1ccccc1N(CC)C(=O)c1ccc2c(=O)n3c(nc2c1)CCCCC3	–	8.91µM	–	–	–
COc1cc(-c2[nH]ncc2CN2CCN(c3cccc(C)n3)CC2)cc(OC)c1OC	–[7.34 µM]	·	–[7.34 µM]	11µM	·
CCN(CC)S(=O)(=O)c1cccc(C(=O)Nc2sc3c(c2C#N)CCC(C)C3)c1 (stereo unspecified)	–	–	–	·	–
CC(=O)c1ccc(NC(=O)N2CCN(c3cccc(Cl)c3)CC2)cc1	·	?	·	13µM	–
COc1ccc(Nc2nc(N)nc(CN3CCOCC3)n2)cc1	–	–	–	–	–
CCCCCCCCCCCCCC(=O)Nc1ccc(/C=C/c2ccnc3ccccc23)cc1	–	·	–	·	·
CCCCCCCCCCCCCCCC[n+]1ccc(CC(O)c2c(C)[nH]c3ccccc23)c2ccccc21 (stereo unspecified)	–	·	–	·	·
Cc1nn(Cc2ccccc2)c(Cl)c1C(=O)NC1CCCc2ccccc21 (stereo unspecified)	·	?	·	35µM	?
Cn1cc(Cl)c(C(=O)Nc2nc3ccccc3s2)n1	–	8.2µM	–	–	?
